Test results reported in ChEMBL document CHEMBL3988442, “University of Dundee, Small-Polar-MMV Screening Library” (2021).
The campaign covered roughly 85,000 compounds. About 440 (0.52%) showed an effect of 50% or more. The full list was thinned out, with strong results kept by preference.

Test: In vitro enzyme assay to detect hydrolysis of chlorophenol red-beta-D-[…] directly proportional to the number of Toxoplasma stably expressing beta-galactosidase
Assay type: functional, organism-based, Toxoplasma gondii
Set-up: scale not given: in the data most compounds retested in dose-response had high values

Row | Structure (SMILES) | Percent Effect (50 µM) [%] | Percent Effect (10 µM) [%]
1 | COc1ccc(F)c(F)c1C(=O)N1CCC(CN)C1 (centres undefined) | -13.62 | 
2 | Cc1nn(C)c2c(N3CCN(C(=O)c4ccccc4)CC3)ncnc12 |  | -3.825
3 | CC(C)CCC(=O)N1CCN(c2ncnc3nc(N)ccc23)CC1 |  | 1.58
4 | COCC(=O)N1CCCN(Cc2cnn(C)c2)CC1 | 1.219 | 
5 | CC(C)C(=O)N1CC[C@H]2N(C)CC[C@@]2(C(=O)Nc2ccccc2)CC1 |  | -18.9
6 | CCN1C[C@H](NC(=O)c2ccc(Cl)s2)[C@@H](OC)C1 | 2.981 | 
7 | CCC1=NC(SCC(=O)c2ccccc2)c2cc(CC)sc2N1 (centres undefined) |  | 88.55
8 | NCc1ccc(CO)cc1 | 0.7244 | 
9 | COc1cccc(CC(=O)N2CCNC(=O)C2)c1 | 4.575 | 
10 | CC1Sc2ccc(C(=O)N(C)C)cc2NC1=O (centres undefined) | -6.489 | 
11 | O=C(NC(C1CCNCC1)[C@H]1C[C@H](O)C1)C1CC=CC1 (some centres undefined) | -3.099 | 
12 | Cc1cc(C)nc(NC(=O)c2ccncc2)c1 | 31.27 | 
13 | Nc1cc(-c2c[nH]nc2C2CCCCN2C(=O)C2CCCC2)ccn1 (centres undefined) |  | -17.94
14 | Cc1cncc(C(N)=O)c1 | 97.16 | 
15 | Cn1ccc(C(=O)N2CCOc3ccccc32)cc1=O | -11.87 | 
16 | Cc1cc(=O)[nH]c(-n2nc(C3CC3)cc2N)n1 |  | 28.72
17 | O=C(Cc1cccs1)N1CCNCC1 | 1.272 | 
18 | O=C1CN(CC(=O)Nc2c(Cl)cccc2Cl)CCN1 | 55.2 | 
19 | O=C(Cn1cc(Br)cn1)Nc1ccc2c(c1)OCCO2 | -0.8097 | 
20 | CC(C)NC(=O)Nc1nc2c(s1)CN(C(=O)NCc1cccs1)CC2 |  | 56.34

Row | Structure (SMILES) | Percent Effect (50 µM) [%] | Percent Effect (10 µM) [%]
21 | CCC(C)NC(=O)c1cnn(-c2ccccc2)c1 (centres undefined) | -7.328 | 
22 | COc1ccc(CN(C)C(=O)CCNC(C)=O)cc1F | -5.409 | 
23 | CNc1cccnc1N(C)C | 57.74 | 
24 | Cc1c(N)cnn1C1CCOCC1 | -9.55 | 
25 | CC(OCCCNC(=O)c1cccnc1O)c1ccccc1 (centres undefined) |  | 39.02
26 | COc1cc(CN)ccc1OCC(N)=O | 19.26 | 
27 | O=C(CCCNC(=O)C1CCCO1)Nc1ccc(Cl)cc1 (centres undefined) |  | 23.23
28 | O=S(=O)(NC1CCCC1)C1CCOCC1 | 42.45 | 
29 | OCc1nncn1-c1ccccc1 | 12.09 | 
30 | CC(C)C(O)CCNS(=O)(=O)c1ccccc1 (centres undefined) | 62.33 | 
31 | Cc1cc(S(=O)(=O)N[C@@H]2CCOC[C@H]2O)n(C)n1 | 15.92 | 
32 | COCCN1CCC(c2ccn[nH]2)CC1 | -6.586 | 
33 | COCC(C)(CCO)NCc1c(C)noc1C (centres undefined) | -23.44 | 
34 | COc1ccc(C(=O)N2CCC(Oc3cccc(C)c3)(C(=O)O)CC2)o1 |  | -1.229
35 | COCC(=O)N1CCn2c(COc3cccnc3)cnc2C1C.O=C(O)C(F)(F)F (centres undefined) |  | 84.28
36 | COC(=O)c1snc(-c2ccccc2)c1N | 3.849 | 
37 | Cc1nn(C)cc1C(C)NC(=O)CNc1ccccc1 (centres undefined) | -0.7115 | 
38 | O=C(NCCO)Nc1nc2ccccc2s1 | 9.255 | 
39 | N#Cc1ccc(CN)c(F)c1 | 29.17 | 
40 | O=C(NCC(F)(F)F)c1ccccc1NCCCO | 5.629 | 

Row | Structure (SMILES) | Percent Effect (50 µM) [%] | Percent Effect (10 µM) [%]
41 | OC(c1ccccc1)C1CCNCC1 (centres undefined) | -7.409 | 
42 | CC(C)NC(=O)C1CN(C(=O)Cc2ccccc2)CC12CCOCC2 (centres undefined) |  | 0.09588
43 | COCC(=O)Nc1c[nH]nc1C1CCCNC1 (centres undefined) | -10.17 | 
44 | COc1ccc(CSc2nnc(N)[nH]2)c(Cl)c1 | 2.455 | 
45 | O=C(NCC1(O)CCNC1)c1ccc(F)c(O)c1 (centres undefined) | -8.112 | 
46 | COc1ncccc1-c1cccc(C#N)n1 | 5.499 | 
47 | Cc1ccc(-n2ncc3c2CCCC3N)cc1C (centres undefined) |  | 16.25
48 | COc1ccc(NCC(=O)N2CCNC(=O)C2)c(C)c1 | 52.04 | 
49 | c1csc(N2CCN(c3ncnc4sccc34)CC2)n1 |  | 15.87
50 | Cc1ccc(-c2cc(C(=O)NCCC3=CCCCC3)[nH]n2)o1 |  | 28.69
51 | NC(=O)C1CCN(CCOc2ccccc2F)CC1 | -5.356 | 
52 | CCn1nc(C)c2nc(C(C)C)nc(NCC(C)O)c21 (centres undefined) |  | 75.76
53 | CCC(=O)NC1CCCc2nc(N(C)C)ncc21 (centres undefined) | 69.08 | 
54 | CN(C)S(=O)(=O)c1ccc(-c2nc(C#N)c(NC3CC3)o2)o1 |  | -1.829
55 | COc1ccc(F)cc1C(=O)N1CCC(CN)CC1 | -0.7009 | 
56 | CNc1ncc2c(n1)CN(CCc1ccc(Cl)cc1)C2=O |  | -35.33
57 | NCc1ccc(CN2CCCC2=O)cc1 | -14.5 | 
58 | Cc1c(C(=O)N2CCCN(S(C)(=O)=O)CC2)cnn1C |  | -3.056
59 | CCCNC(=O)N1CCN(CCC)CC1 | -47.68 | 
